LEDGF integ inh – blockers of LEDGF/p75-dependent integrase strand transfer – biochemical, TR-FRET, high throughput, primary screen | TR-FRET IN-LEDGF/p75 DNA integration, Eu/Cy5 | inhibition, % at 3.7 µM | 370,000 tested, 0.64% active;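 active means inhibition above the screen-wide mean plus 3 SD, cut at about 13% in these data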;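 further: signal is the Cy5 over europium emission ratio at 671 and 618 nm; 0% = plate median of compound wells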
PG9 Ab binder – binders of HIV-1 gp120 antibody PG9, primary screen, biochemical, TR-FRET | 360,000 tested, 0.43% active | AID 624416, 2012 | inhibition, % at 6.7 µM | HIV-1 gp120 / PG9 antibody interaction | TR-FRET gp120-PG9 antibody binding; in the data active means inhibition above about 8.5%
MBD2 DNA inh – inhibitors of MBD2 binding to methylated DNA, primary screen, biochemical, TR-FRET, DNA-binding domain, human. inhibition, % at 4.4 µM. Methyl-CpG-binding domain protein 2 (Homo sapiens), Q9UBB5. MBD2 binding to methylated oligonucleotide. 370,000 tested, 0.31% active; in the data active means inhibition above about 13%
UHRF1 binding – UHRF1 methylated DNA binding inhibitors, primary screen, counter-screen for MBD2 inhibitor project, biochemical, TR-FRET, human UHRF1, single concentration | AID 687016, 2013 | inhibition, % at 4.4 µM | E3 ubiquitin-protein ligase UHRF1 (Homo sapiens), Q96T88 | 370,000 tested, 0.75% active | UHRF1 binding to methylated oligo; in the data active means inhibition above about 21%;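 further: UHRF1 SRA domain binding a hemimethylated CpG hairpin DNA probe; 0% = median of test compound wells and 100% = reference inhibitor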
Target sequence (Q96T88 whole entry, looked up, the tested form may be a part): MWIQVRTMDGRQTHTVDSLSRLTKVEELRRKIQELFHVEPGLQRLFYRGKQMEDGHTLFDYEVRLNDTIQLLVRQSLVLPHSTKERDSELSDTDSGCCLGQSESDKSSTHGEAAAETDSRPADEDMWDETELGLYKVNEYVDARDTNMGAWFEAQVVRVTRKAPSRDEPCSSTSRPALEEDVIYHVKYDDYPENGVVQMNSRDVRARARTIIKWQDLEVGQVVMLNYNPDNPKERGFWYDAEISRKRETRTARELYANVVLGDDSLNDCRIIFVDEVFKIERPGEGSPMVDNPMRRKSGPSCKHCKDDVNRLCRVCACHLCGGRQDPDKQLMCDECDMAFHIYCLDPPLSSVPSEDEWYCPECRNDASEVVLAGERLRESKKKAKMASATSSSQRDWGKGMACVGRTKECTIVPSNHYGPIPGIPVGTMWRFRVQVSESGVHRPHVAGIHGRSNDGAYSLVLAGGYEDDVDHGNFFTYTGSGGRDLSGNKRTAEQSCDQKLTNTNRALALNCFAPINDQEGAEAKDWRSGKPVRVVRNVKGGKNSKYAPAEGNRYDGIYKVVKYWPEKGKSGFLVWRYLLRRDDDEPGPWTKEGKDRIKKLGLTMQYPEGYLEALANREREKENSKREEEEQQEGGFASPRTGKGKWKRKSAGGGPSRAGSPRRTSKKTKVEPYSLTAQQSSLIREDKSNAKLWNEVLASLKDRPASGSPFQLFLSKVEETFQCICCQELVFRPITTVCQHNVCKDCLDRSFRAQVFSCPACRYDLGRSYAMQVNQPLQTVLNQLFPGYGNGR
rCAG RNA binder – binders of r(CAG) RNA repeats, primary screen, biochemical, fluorescence | r(CAG) RNA repeat, TO-PRO-1 dye displacement fluorescence | inhibition, % at 3 µM | 370,000 tested, 1.3% active | AID 651821, 2012;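 active means inhibition above the plate cutoff, the mean of all test compounds on that plate plus 3 SD, cut at about 35% in these data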;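 further: 0% = DMSO alone and 100% = 100 µM mitoxantrone as full dye displacement; higher means more dye released from RNA so lower well fluorescence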
DNMT1 block – human DNMT1 methyltransferase inhibitors, primary screen, biochemical, molecular beacon, fluorescence, HinP1I cleavage, uHTS; DNA (cytosine-5)-methyltransferase 1 (Homo sapiens), P26358; inhibition (reported as % activation of signal), % at 10 µM; 360,000 tested, 0.83% active; AID 588458, 2011; in the data active means inhibition above about 50%
PG9 bind confirm – binders of anti-gp120 antibody PG9, confirmation, biochemical, TR-FRET. shares compounds with PG9 Ab binder. 1,500 tested, 90% active. TR-FRET PG9 antibody binding. inhibition, % at 6.7 µM. AID 651571, 2012; in the data active means inhibition above about 9%
PGV04 counter – binders of control antibody PGV04, counter-screen for PG9 antibody binder project, biochemical, TR-FRET, distinct HIV envelope site. 1,500 tested, 95% active. AID 651604, 2012. TR-FRET PGV04 antibody-gp120 binding. shares compounds with PG9 Ab binder. inhibition, % at 6.7 µM; in the data active means inhibition above about 9.5%
PG9 binder DR – small-molecule binders of antibody PG9, dose response, biochemical, TR-FRET, HIV-1 gp120 antibody; shares compounds with PG9 Ab binder; TR-FRET PG9 antibody-gp120 binding inhibition; IC50, µM; 95 tested, under 10 active; AID 651848, 2012; in the data active means IC50 below about 10 µM
PGV04 DR counter – binders of control antibody PGV04, dose response, counter-screen for PG9 antibody binder project, biochemical, TR-FRET, distinct HIV envelope site; shares compounds with PG9 Ab binder; TR-FRET binding to control antibody PGV04; IC50, µM; 95 tested, 20% active
PG126 DR counter – binders of control antibody PG126, dose response, counter-screen for PG9 antibody binder project, biochemical, TR-FRET, distinct HIV envelope site | IC50, µM | shares compounds with PG9 Ab binder | AID 651939, 2012 | TR-FRET binding to antibody PG126, counterscreen | 95 tested, 20% active
The depositor's hits bear a star; i = inactive; . = no result given. In the library only some 3.5% were active in any assay of this set; here they are far more common. Unless noted, no stated cut-off is given here; in the data, active means IC50 below about 9 µM; inactive means the rest.

SMILES	LEDGF integ inh	PG9 Ab binder	MBD2 DNA inh	UHRF1 binding	rCAG RNA binder	DNMT1 block	PG9 bind confirm	PGV04 counter	others
COc1ccc2oc(=N)c(C(=O)Nc3ccccc3)cc2c1	3	18*	-1	3	0	-9	6	9.2*
CC(C)CCN(C)C1CCN(C(=O)Nc2ccc3c(c2)OCO3)CC1	-1	.	0	1	0	.	.	.
CCc1ccc2oc(C(=O)Nc3ccc(S(N)(=O)=O)cc3)c(C)c2c1	-1	10*	-3	0	8	10	15*	21*
CCC(=O)c1cn(CC(=O)Nc2cccc(C)c2C)c2ccccc12	0	9.9*	-2	1	2	9	19*	23*
Cn1c(SCC(=O)N2CCc3ccccc32)nnc1-c1ccc(S(=O)(=O)N2CCCC2)cc1	0	9.5*	4	3	4	-2	17*	25*
Cc1c(Cl)c(-c2n[nH]c(=S)n2-c2ccc(F)cc2)nn1C	-2	10*	6	-3	0	4	12*	11*	PG9 binder DR=>67;PGV04 DR counter=i;PG126 DR counter=i
CC(=O)Nc1ccc(CN(C)c2c(C)nc3ccc(C(=O)N4CCN(C(C)=O)CC4)cn23)cc1	-1	1	0	1	-1	3	.	.
CC(=O)Nc1ccc(Nc2ccc3c4c(cc(=O)n3C)-c3ccccc3C(=O)c24)cc1	-8	-1	1	11	-3	-6	.	.
O=C(NCCC1=CCCCC1)c1coc(=O)c(Br)c1	-1	46*	-6	-1	-2	2	57*	64*
C/C(N)=C(/C#N)C(=O)CSc1nc2ccccc2c(=O)n1-c1ccc(C)c(Cl)c1	1	45*	-4	-4	2	-12	39*	56*
CCC(=O)c1cn(CC(=O)Nc2ccccc2Cl)c2ccccc12	0	11*	-2	-1	1	1	14*	15*
O=C(O)CC(c1ccccc1)n1cccc1 (stereo unspecified)	2	2	5	0	-3	-3	.	.
Cc1ccc(S(=O)(=O)N2C3CC(c4ccccc4)N(S(=O)(=O)c4cccc(Cl)c4)CC3C(=O)C[C@H]2c2ccccc2)cc1 (stereo partly specified)	0	1	-2	2	6	.	.	.
Cc1nnc(SCc2cccc([N+](=O)[O-])c2)s1	2	0	-4	-3	0	-2	.	.
COc1ccc(Cc2nnc(SCC(=O)c3ccc4c(c3)NC(=O)CO4)o2)cc1	-3	9.3*	5	3	1	-7	13*	30*
O=C(Nc1ccc2c(c1)C(=O)N(c1ccccc1)C2=O)c1cccs1	1	22*	-2	1	2	14	29*	40*
CCc1cccc(C)c1NC(=O)c1cc(=O)[nH]c2ccc(S(=O)(=O)N3CCOCC3)cc12	1	14*	2	-3	2	11	18*	28*
COc1ccc(/C=C/C(=O)NC(=S)NNC(=O)c2c(-c3ccccc3)noc2C)cc1	-2	-1	1	0	12	1	.	.
COC(=O)c1ccc(C2/C(=C(\O)c3ccc(OC)c(C)c3)C(=O)C(=O)N2c2cc(C)on2)cc1 (stereo unspecified)	-1	8.7*	-1	-1	30	0	14*	19*
Cc1cc(C)c2nc(SCC(=O)N3CC(=O)Nc4ccccc43)c(C#N)cc2c1	2	13*	2	-3	9	-8	11*	24*
CCc1c(O)nc(SCC(=O)Nc2c(C)cccc2C)n(-c2ccc(F)cc2)c1=O	4	-2	5	0	-1	1	.	.
Cc1ccccc1NC(=O)CSc1nnc(-c2ccccc2)n1-c1ccccc1	-1	37*	1	-3	0	1	4	6
COc1ccc(-c2csc(-n3ncc(C(=O)O)c3C(F)(F)F)n2)cc1	4	16*	-5	-1	5	0	22*	36*
O=[N+]([O-])c1ccc(O)c(/C=N/Nc2ccccn2)c1	-23	-4	1	-4	2	1	.	.
COc1ccc(-c2csc(NC(=O)c3ccc(N4C(=O)CCC4=O)cc3)n2)cc1	1	29*	0	-1	1	-3	28*	50*
SMILES	LEDGF integ inh	PG9 Ab binder	MBD2 DNA inh	UHRF1 binding	rCAG RNA binder	DNMT1 block	PG9 bind confirm	PGV04 counter	others
COc1ccccc1N1CCN(C(=O)c2cc3c(C)nn(-c4ccccc4)c3s2)CC1	-2	.	2	-1	6	.	.	.
Cc1cc(Br)cn2c(Cc3cccc(F)c3)c(-c3ccc(C#N)cc3)nc12	3	9.2*	3	14	11	.	15*	21*
COc1ccc(Cn2cc(COC(=O)NCCc3c[nH]c4ccccc34)nn2)cc1	-2	.	4	-2	6	.	.	.
CSc1ccc(C(=O)NC2CCSc3ccccc32)cc1 (stereo unspecified)	2	16*	1	-2	2	0	11*	10*	PG9 binder DR=>67;PGV04 DR counter=i;PG126 DR counter=i
O=C(NNS(=O)(=O)c1ccccc1)c1cc2cc3ccccc3nc2s1	0	1	3	-4	33	0	.	.
Cc1ccc2[nH]c(O)c(N=NC(=O)c3ccc(NS(=O)(=O)c4cccs4)cc3)c2c1	-1	0	-8	-4	11	-8	.	.
COc1ccc(-c2cc3c(o2)CCCC3OCCN2CCOCC2)cc1 (stereo unspecified)	-1	1	2	2	3	.	.	.
CCOC(=O)C1CCN(S(=O)(=O)c2ccc3c(ccn3C)c2)CC1	3	1	-6	-3	-1	-5	.	.
Cc1ccc(C(=O)Nc2cccc(C(F)(F)F)c2)cc1NC(=O)c1csc(-c2ccncc2)n1	.	.	.	.	.	4	.	.
COc1ccc(NS(=O)(=O)c2ccc(C)c(C(=O)NCCCn3ccnc3)c2)cc1	-1	0	3	0	4	11	.	.
COc1ccccc1NC(=O)O[C@@H]1CC[C@@]23CCCN2C(=O)CCC[C@H]3C1	1	.	9	1	.	.	.	.

High-throughput results deposited in PubChem by several laboratories.
